# In PubChem BioAssay (NCI):
# The panel holds about 83,000 compounds, 20% with a hit somewhere; the sample as a whole holds those more often.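 48-hour exposure, single concentration, 96-well plates; percent growth endpoint where 0 means no net growth. Active: below 10.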 A number with no mark means an inactive call. The source made the active and inactive calls.
# What was measured:
# Assay in all cases: NCI-60 one-dose screen, 48 h (100 = growth as untreated, 0 = no growth, -100 = all killed)
# HCT-15 colon = settings: 10 µM unless noted
# HT29 colon = settings: 10 µM unless noted
# SNB-75 CNS = settings: 10 µM unless noted
# SNB-19 CNS = settings: 10 µM unless noted
# U251 CNS = settings: 10 µM unless noted
# PC-3 prostate = settings: 10 µM unless noted
# SK-MEL-5 melanoma = settings: 10 µM unless noted
# UACC-62 melanoma = settings: 10 µM unless noted
# SK-MEL-28 melanoma = settings: 10 µM unless noted
# SK-MEL-2 melanoma = settings: 10 µM unless noted
# EKVX NSCLC = settings: 10 µM unless noted
# SN12C renal = settings: 10 µM unless noted
# UO-31 renal = settings: 10 µM unless noted
# TK-10 renal = settings: 10 µM unless noted
# ACHN renal = settings: 10 µM unless noted
# CAKI-1 renal = settings: 10 µM unless noted
# A498 renal = settings: 10 µM unless noted
# CCRF-CEM leukemia = settings: 10 µM unless noted
# MOLT-4 leukemia = settings: 10 µM unless noted
# LOX IMVI melanoma = settings: 10 µM
Compound,growth (HCT-15 colon),growth (HT29 colon),growth (SNB-75 CNS),growth (SNB-19 CNS),growth (U251 CNS),growth (PC-3 prostate),growth (SK-MEL-5 melanoma),growth (UACC-62 melanoma),growth (SK-MEL-28 melanoma),growth (SK-MEL-2 melanoma),growth (EKVX NSCLC),growth (SN12C renal),growth (UO-31 renal),growth (TK-10 renal),growth (ACHN renal),growth (CAKI-1 renal),growth (A498 renal),growth (CCRF-CEM leukemia),growth (MOLT-4 leukemia),growth (LOX IMVI melanoma)
c1ccc2c(NCCCN3CCN(CCCNc4c5ccccc5nc5ccccc45)CC3)c3ccccc3nc2c1,2.79% [100 µM] (active),-37.3% [100 µM] (active),-91% [100 µM] (active),-21.1% [100 µM] (active),-19.4% [100 µM] (active),-33.1% [100 µM] (active),-70.3% [100 µM] (active),-88.5% [100 µM] (active),-72.3% [100 µM] (active),-76.8% [100 µM] (active),-48.6% [100 µM] (active),-35.9% [100 µM] (active),-27.6% [100 µM] (active),-9.59% [100 µM] (active),-60.9% [100 µM] (active),-15.5% [100 µM] (active),-31.9% [100 µM] (active),-0.0236% [100 µM] (active),-5.28% [100 µM] (active),–
C=C1SC(=Nc2c(C)cccc2C)N(c2nc(Cl)nc(Cl)n2)C12CCCCC2,109%,108%,96.7%,108%,102%,99.3%,84.2%,105%,104%,–,–,107%,–,108%,–,96.6%,113%,95.9%,95.5%,104%
Nc1cccc2cccc(O)c12,83%,107%,78.5%,98.7%,70.5%,69.6%,86.9%,86.4%,111%,–,94.6%,91%,–,83.7%,80%,101%,97.9%,52.8%,83%,85.1%
CNc1ccccc1C(N)=O,101%,103%,91.8%,94.8%,92.8%,116%,101%,93.8%,107%,103%,98.4%,94.8%,75.5%,105%,97.1%,81.4%,121%,102%,117%,–
CC(C)c1ccccc1NC(=O)N1CCC(C(C)C)CC1,110%,107%,89.3%,107%,98.1%,97.9%,97.4%,105%,106%,–,–,106%,85.6%,127%,–,92.3%,99.3%,101%,90.8%,103%
CCC12OC(COc3ccccc3)CN1CCN2c1ccccc1 (stereo unspecified),105% [100 µM],111% [100 µM],84.4% [100 µM],96.9% [100 µM],101% [100 µM],102% [100 µM],104% [100 µM],89.5% [100 µM],103% [100 µM],99.4% [100 µM],95.2% [100 µM],96.1% [100 µM],75.2% [100 µM],146% [100 µM],97.3% [100 µM],89% [100 µM],107% [100 µM],101% [100 µM],94.5% [100 µM],–
NC(=S)c1c(N)n(C2OC(CO)C(O)C2O)c2ncnc(N)c12 (stereo unspecified),3.4% (active),5.09% (active),-8.18% (active),14.9%,17.3%,-10.1% (active),-77.5% (active),-73.7% (active),-46.8% (active),–,-27.4% (active),15%,-40% (active),-4.54% (active),11.3%,–,-55.6% (active),-48.9% (active),–,-3.22% (active)
S=C(NCc1ccccc1)N1CCC(CCCC2CCN(C(=S)NCc3ccccc3)CC2)CC1,99.8%,95.9%,101%,94.5%,98.3%,89.5%,58.8%,79.1%,119%,114%,83.5%,96.8%,84.4%,108%,93.1%,86.6%,121%,88.8%,88.5%,–
CC(=O)c1cc(O)ccc1O,107%,104%,103%,97.9%,104%,98.3%,113%,96.6%,109%,–,112%,97.4%,88.9%,93.6%,110%,–,90.6%,73.7%,92.8%,98.9%
Nc1c(O)c(S(=O)(=O)O)c(O)c2c1C(=O)c1ccccc1C2=O,15.9%,14%,24.7%,26.2%,20.2%,23.8%,5.72% (active),34.6%,42.5%,6.13% (active),33.8%,28.1%,12.2%,21.7%,4.01% (active),13.5%,5.41% (active),–,–,–
CC(=O)NCNC(C)=O,101%,111%,92.4%,107%,103%,88.9%,102%,112%,107%,–,–,109%,105%,115%,100%,102%,113%,–,87.9%,113%
O=C(O)CSCC(=O)Nc1cc(C(F)(F)F)ccc1Cl,103%,104%,125%,106%,106%,102%,102%,99.6%,114%,111%,105%,102%,84.4%,110%,106%,89.4%,139%,101%,–,–
CCOC(=O)c1ccc(C(C)(C)C)cc1,111%,109%,102%,112%,97.5%,105%,105%,106%,109%,–,114%,107%,89.8%,103%,–,101%,114%,113%,87.1%,99.8%
NC(=S)N/N=C/c1ccc(Cl)cc1,103%,108%,103%,107%,99.7%,99.6%,99.1%,109%,107%,–,–,128%,94.8%,106%,108%,–,99.5%,–,88.4%,99.1%
CCOC(=O)CO,115%,107%,94.1%,105%,110%,101%,107%,103%,114%,–,95.6%,104%,72.8%,109%,–,96.5%,97%,102%,–,107%
C#CCSc1nnnn1-c1ccccc1,54.1%,96%,73.2%,97.5%,36.7%,89.4%,91.1%,101%,100%,–,–,88%,91.1%,80.4%,70.2%,78.5%,40%,83.9%,87.9%,95.1%
Oc1ccc(N=Cc2ccc(OCc3ccccc3)cc2)cc1,96.6%,109%,92.1%,91.3%,102%,92.5%,92.2%,88.6%,106%,–,–,101%,79.9%,99.3%,99.7%,98.1%,75.8%,82.4%,97.1%,100%
